Structures can show the parent of a compound that is named as a salt.

The subject of the assay is Staphylococcus aureus Sa2 (MRSA, cystic fibrosis isolate). As to the kind of experiment: growth reduction vs untreated control (OD550); higher = stronger antibacterial activity. The settings on record: 0.1 mM; 24 h. As for the experimental part: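 Single-dose screen of the MedChem Express Drug Repurposing Library (0.1 mM, 1% DMSO) against planktonic MRSA S. aureus Sa2 (CF isolate) in TSB in 96-well plates, 37 °C aerobic, 24 h. Assays were run in triplicate and repeated twice.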
As to `OCc1cc([C@@H](O)CNCCCCCCOCCOCc2c(Cl)cccc2Cl)ccc1O` [Vilanterol], the growth reduction was found to be 99.9%.
In the case of `Fc1ccc(C(c2ccc(F)cc2)N2CCN(C/C=C/c3ccccc3)CC2)cc1` [Flunarizine (dihydrochloride)] it was 94.4%; in that of `CCOc1cc2ncc(C#N)c(Nc3ccc(F)c(Cl)c3)c2cc1NC(=O)/C=C/CN(C)C` [Pelitinib], 90.6%.
In turn, `C=C[C@@](C)(/C=C/c1ccc(O)cc1)CCC=C(C)C` [Bakuchiol] showed a growth reduction of 100%.
In turn, `Cc1ccc(C(=O)N(CCCN)[C@@H](c2oc3cc(Cl)ccc3c(=O)c2Cc2ccccc2)C(C)C)cc1` had a growth reduction of 100%.
In the case of `Clc1ccc(CCC(Cn2ccnc2)Sc2c(Cl)cccc2Cl)cc1` (configuration not stated) [Butoconazole (nitrate)] it was 100%; in that of `CCCCc1oc2ccccc2c1C(=O)c1cc(I)c(OCCN(CC)CC)c(I)c1` [Amiodarone (hydrochloride)], 100%.
In the case of `NC(=O)N1CCC(CC(=O)N2CCC([C@H]3c4ncc(Br)cc4CCc4cc(Cl)cc(Br)c43)CC2)CC1` [Lonafarnib] it was 94.3%.
On to `CC(O)c1cc(C(=O)N[C@@H](C)Cn2ccc(-c3ccc(C#N)c(Cl)c3)n2)n[nH]1` (some centres not stated) [Darolutamide], for which the growth reduction was 100%.
In the case of `Cc1nc2sccn2c(=O)c1CCN1CCC(=C(c2ccc(F)cc2)c2ccc(F)cc2)CC1` [Ritanserin] it was 97.5%; in that of `CC1(C)CC[C@]2(C(=O)O)CC[C@]3(C)[C@H](C(=O)C=C4[C@@]5(C)C=C(C#N)C(=O)C(C)(C)[C@@H]5CC[C@]43C)[C@@H]2C1` [Bardoxolone], 100%; in that of `Nc1ccn([C@@H]2O[C@H](CO)[C@@H](O)C2(F)F)c(=O)n1` [Gemcitabine (hydrochloride)], 100%.
Regarding `Cc1ccc(C(=O)N(CCCN)[C@@H](c2nc3cc(Cl)ccc3c(=O)n2Cc2ccccc2)C(C)C)cc1` [Ispinesib], the growth reduction turned out to be 100%.
Take `CCN(C/C=C\c1ccc(C2CCCCC2)c(Cl)c1)C1CCCCC1`: the growth reduction stood at 100%.
In the case of `COc1cc(NCc2ccc3nc(N)nc(N)c3c2C)cc(OC)c1OC` [Trimetrexate] it was 90.4%; in that of `COc1cc([C@@H]2c3cc4c(cc3[C@@H](O[C@@H]3O[C@@H]5CO[C@@H](c6cccs6)O[C@H]5[C@H](O)[C@H]3O)[C@H]3COC(=O)[C@H]23)OCO4)cc(OC)c1O` [Teniposide], 100%.
`Cn1cc(-c2ccncc2)c(-c2ccc(OCc3ccc4ccccc4n3)cc2)n1` [Mardepodect (hydrochloride)] came in with a growth reduction of 100%.
The compound `CCCCCCCC/C=C/CCCCCCCC(=O)OC[C@H]1O[C@@H](n2ccc(N)nc2=O)C(F)(F)[C@@H]1O` [Gemcitabine (elaidate)] came in with a growth reduction of 100%.
Compound `CC/C(=C(/CC)c1ccc(O)cc1)c1ccc(O)cc1` [Diethylstilbestrol] gave a growth reduction of 100%.
As for `CCCCc1oc2ccc(NS(C)(=O)=O)cc2c1C(=O)c1ccc(OCCCN(CCCC)CCCC)cc1` [Dronedarone], the figure is 96.5%.
For `O=c1nc(OC[C@@H]2COCCO2)cc2n1CCc1cc(C#CC3CC3)ccc1-2`, the growth reduction came to 96.2%.
As for `CCCCCCCCc1ccc(CCC(N)(CO)CO)cc1` [Fingolimod (hydrochloride)], the figure is 100%.
With `C=CC(N)CCC(=O)O` (configuration not stated) [Vigabatrin (hydrochloride)], the growth reduction is 100%.
In the case of `COc1cccc(OC)c1-c1cc(C(=O)NC2(C(=O)O)C3CC4CC(C3)CC2C4)nn1-c1ccnc2cc(Cl)ccc12` (configuration not stated) [Meclinertant] it was 100%; in that of `C#C[C@]1(O)CC[C@H]2[C@@H]3CCC4=CCCC[C@@H]4[C@H]3C(=C)C[C@@]21CC` [Desogestrel], 99.4%.
Regarding `CN(Cc1cnc2nc(N)nc(N)c2n1)c1ccc(C(=O)N[C@@H](CCC(=O)O)C(=O)O)cc1` [Methotrexate], the growth reduction turned out to be 94.1%.
For the compound `O=c1[nH]cc(F)c(=O)[nH]1` [5-Fluorouracil], the growth reduction was 97.1%.
As for `CCN1CCN(Cc2ccc(-c3cc4c(N[C@H](C)c5ccccc5)ncnc4[nH]3)cc2)CC1`, the figure is 100%.
In turn, `CC(=O)OCC(=O)[C@@]1(O)CC[C@H]2[C@@H]3CCC4=CC(=O)C=C[C@]4(C)[C@H]3C(=O)C[C@@]21C` [Prednisone acetate] returned a growth reduction of 97.7%.
The compound `CNC(=O)c1cc(Oc2ccc(NC(=O)Nc3ccc(Cl)c(C(F)(F)F)c3)c(F)c2)ccn1` [Regorafenib (monohydrate)] had a growth reduction of 100%.
Regarding `CSc1ccc(OCc2ncc([N+](=O)[O-])n2C)cc1` [Fexinidazole], the growth reduction worked out at 98.5%.
In the case of `CC(C)c1c(C(=O)Nc2ccccc2)c(-c2ccccc2)c(-c2ccc(F)cc2)n1CC[C@@H](O)C[C@@H](O)CC(=O)O` [Atorvastatin (hemicalcium salt)] it was 99.7%.

The values above are taken from the supplement of paper PMC12024424.
